Laboratory results: PubChem BioAssay (NCATS)
Records with an inconclusive call do not appear. Active and inactive are the calls of the source. Calls follow the shape of the dose curve; as a rule, active = well fitted curve in the direction sought with a large enough effect; inconclusive = small, poorly fitted or top-dose-only effect, or another doubt; inactive = no such curve, though single readings can be large; an effect the other way counts as inactive or inconclusive.

Columns and labels:
[1] = Vero-766 cells viability qHTS against the NCATS CANVASS Library: Counterscreen for Zika virus inhibition assay (AID 1347394); also: series mostly up to about 46 µM; nearly all actives have a fitted effect of over 60% in size
Method in brief: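 Counterscreen for toxicity: Vero 766 cells exposed 72 h to an 11-point compound series, viability by CellTiter-Glo.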

[2] = qHTS for inhibitors of Wild type Zika virus screened against the NCATS CANVASS Library (AID 1347396);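 also: ATP luminescence of surviving cells so rescue from viral cell killing; series mostly up to about 46 µM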
Source text: Natural products and their derivatives continue to be wellsprings of nascent therapeutic potential. However, many laboratories have limited resources for biological evaluation, leaving their previously isolated or synthesized compounds largely or completely untested. To address this issue, the Canvass library of natural products was assembled (https://tripod.nih.gov/canvass), in collaboration with academic and industry researchers, for quantitative high-throughput screening (qHTS) across a diverse set of cell-based and biochemical assays. […] The library was formatted into 1536-well plates and evaluated in 50 qHTS (in an 11-pnt concentration series) bioassays with broad scope of disease-relevant mechanisms. The resulting data set from 50 different assays was then systematically analyzed to identify overall trends and specific natural products with interesting biological activities. […]
Zika virus infection assay protocol: 1. […] In a biosafety cabinet, the desired MOI Zika virus was calculated and 2 uL of 2.5x Zika virus was dispensed into columns 1, 2 and 5 - 48 using the Multidrop Combi dispenser. […] Luminescence signal was obtained via the ViewLux plate reader (Perkin Elmer) using the clear emission filter and 1x binning, 2 seconds exposure settings.

[3] = Viability qHTS for inhibitors of the SERCaMP assay screened against the NCATS CANVASS Library (AID 1347400); also: series mostly up to about 92 µM; nearly all actives have a fitted effect of over 70% in size
Method in brief: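 SH-SY5Y-GLuc SERCaMP MJH297-derived cells (1000 cells/well) were pre-incubated 4 h at 37C, then exposed to compounds for 48 h. Viability was read as CellTiter-Glo luminescence; bortezomib served as positive control.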

[4] = Redox Reaction Profiling qHTS: Assay Interference Panel against the NCATS CANVASS Library (AID 1347401)
Method in brief: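 Resazurin (5 uM) conversion to resorufin measured with 200 uM DTT in 50 mM HEPES pH 7.3, 50 mM NaCl. Compounds tested in 11-point qHTS series. Fluorescence (ex 525/em 598 nm) read before and after 15 min dark incubation.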

[5] = qHTS to identify inhibitors of the type 1 interferon - major histocompatibility complex class I in skeletal muscle: primary screen against the NCATS LOPAC collection (AID 1347405);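 also: lytic HiBiT luminescence reporting HLA-B protein level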
Method in brief: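 Immortalized human C25cl48 myoblasts with HiBiT knocked into endogenous HLA-B*08:01 were stimulated with 4.0 ng/ml IFN-beta and given compounds in a 7-point, 1:4.3 titration from 46 uM final; after 24 hrs, lytic HiBiT luminescence was read.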

[6] = qHTS to identify inhibitors of the type 1 interferon - major histocompatibility complex class I in skeletal muscle: primary screen against the NCATS Pharmaceutical Collection (AID 1347407);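 also: luminescence of HiBiT knocked into endogenous HLA-B as interferon-induced MHC class I level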
Method in brief: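 A qHTS format is used: 8-point, 1:5 compound series with 46 uM top final concentration, applied alongside 4 ng/ml IFN-beta to HLA-B*08:01-HiBiT knock-in myoblasts. Luminescence is measured after 24 h treatment.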

[7] = qHTS to identify inhibitors of the type 1 interferon - major histocompatibility complex class I in skeletal muscle: primary screen against the NCATS Mechanism Interrogation Plate v5.0 (MIPE) Libary (AID 1347411); also: nearly all actives have a fitted effect of over 65% in size
Method in brief: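 Immortalized human C25cl48 myoblasts with HiBit knocked into endogenous HLA-B*08:01 were stimulated with 4.0 ng/ml IFN-beta and exposed to compounds (11-point 1:3 titration, top 46 uM final) for 24 hrs at 37 C; HiBiT lytic luminescence measured.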

[8] = biological target: Protein phosphatase 1D (Homo sapiens) (UniProt O15297); test: Rhodamine-PBP qHTS Assay for Modulators of WT P53-Induced Phosphatase 1 (WIP1) (AID 1347425)
Sequence of Protein phosphatase 1D (Homo sapiens) (O15297 whole entry, looked up): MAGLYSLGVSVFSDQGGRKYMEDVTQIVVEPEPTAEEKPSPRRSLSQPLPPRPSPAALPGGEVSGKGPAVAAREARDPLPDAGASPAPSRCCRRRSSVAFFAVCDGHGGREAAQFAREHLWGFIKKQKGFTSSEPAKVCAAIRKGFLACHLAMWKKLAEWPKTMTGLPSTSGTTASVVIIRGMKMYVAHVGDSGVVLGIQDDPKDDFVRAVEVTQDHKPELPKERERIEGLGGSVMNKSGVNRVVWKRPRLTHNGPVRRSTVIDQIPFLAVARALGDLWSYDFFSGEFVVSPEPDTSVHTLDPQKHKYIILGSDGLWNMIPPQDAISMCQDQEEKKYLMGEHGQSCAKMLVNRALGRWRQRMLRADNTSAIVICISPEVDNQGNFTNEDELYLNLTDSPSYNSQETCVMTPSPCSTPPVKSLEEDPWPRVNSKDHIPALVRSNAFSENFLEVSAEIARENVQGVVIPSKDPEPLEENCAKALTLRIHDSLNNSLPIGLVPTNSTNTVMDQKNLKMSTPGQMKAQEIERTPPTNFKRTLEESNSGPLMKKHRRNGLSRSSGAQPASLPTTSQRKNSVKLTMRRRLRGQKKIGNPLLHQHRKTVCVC
Method in brief: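 WIP1 (5 nM final) was preincubated with compound for 1 hour at room temperature. It then dephosphorylated 10 uM VEPPL-pS-QETFS peptide in Tris-HCl pH 7.5 with 30 mM MgCl2. Released Pi was detected by 10 uM Rh-PBP fluorescence (ex 525/em 598 nm) read at 1-min intervals for 11 min, as delta f1 - f0.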

[9] = qHTS for inhibitors of adenylyl cyclases using a fission yeast platform: a pilot screen against the NCATS LOPAC library (AID 1347410)
Method in brief: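 Inhibition of GNAS-stimulated AC9 activity in S. pombe was inferred from derepression of a PKA-repressed fbp1-GFP reporter, measured as cytometric fluorescence after 18 h at 30C with compounds at up to 57 µM.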

[10] = biological target: Protein phosphatase 1D (Homo sapiens) (UniProt O15297); test: RapidFire Mass Spectrometry qHTS Assay for Modulators of WT P53-Induced Phosphatase 1 (WIP1) (AID 1347424);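 also: amount of dephosphorylated VEPPL-S-QETFS peptide product formed by WIP1; series mostly up to about 63 µM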
Method in brief: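 WIP1 (10 nM final) was preincubated 1 h at room temperature with compounds in Tris-HCl pH 7.5, 30 mM MgCl2, TCEP, EGTA, BSA; 2 uM VEPPL-pS-QETFS phosphopeptide was added for 5 min, quenched with formic acid, and dephosphorylated product quantified by RapidFire MS.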

Measured: Potency

COc1ccc2[nH]cc(CCNC(C)=O)c2c1
not listed: [9] | [10]
inactive: all other assays above

Clc1ccc2c(c1)C(N1CCNCC1)=Nc1ccccc1O2
inactive: [5] | [6] | [9] | [10] | [8]

CN(C)c1nc(N(C)C)nc(N(C)C)n1
inactive: [5] | [6] | [9] | [7] | [8]

CCN1CCCC1CNC(=O)c1cc(S(=O)(=O)CC)c(N)cc1OC (stereo unspecified)
inactive: [5] | [6] | [9] | [7] | [8]

O=C(CCCN1CCC(O)(c2ccc(Cl)cc2)CC1)c1ccc(F)cc1
inactive: [5] | [6] | [9] | [10] | [8]

O=C1N(c2ccccc2)c2ccccc2C1(Cc1ccncc1)Cc1ccncc1
inactive: [5] | [6] | [9] | [7] | [8]

NCCCCCC(=O)O
inactive: [5] | [6] | [9] | [7] | [8]

CN(C)CCCN1c2ccccc2CCc2ccc(Cl)cc21
inactive: [5] | [6] | [9] | [7] | [10] | [8]

CCCNCC(O)COc1ccccc1C(=O)CCc1ccccc1 (stereo unspecified)
inactive: [5] | [6] | [9] | [7] | [10] | [8]

NCCc1cnc[nH]1
inactive: [5] | [6] | [9] | [7] | [10] | [8]

Cc1ccc(-c2cc(C(F)(F)F)nn2-c2ccc(S(N)(=O)=O)cc2)cc1
inactive: [5] | [6] | [9]

NCCS(=O)(=O)O
inactive: [5] | [6] | [9] | [7] | [10] | [8]

CC[N+](CC)(CC)CCOc1cccc(OCC[N+](CC)(CC)CC)c1OCC[N+](CC)(CC)CC
inactive: [5] | [6] | [9] | [7] | [8]

Nc1nnc(-c2cccc(Cl)c2Cl)c(N)n1
inactive: [5] | [6] | [9] | [7] | [10] | [8]

COc1ccccc1N1CCN(CC(O)COc2cccc3ccccc23)CC1 (stereo unspecified)
inactive: [5] | [6] | [9] | [7] | [10] | [8]

CC1COc2c(N3CCN(C)CC3)c(F)cc3c(=O)c(C(=O)O)cn1c23 (stereo unspecified)
inactive: [5] | [6] | [9] | [7] | [10] | [8]

Cc1cc(C(C)(C)C)c(O)c(C)c1CC1=NCCN1
inactive: [5] | [6] | [9] | [7] | [8]

NC(CO)C(=O)NNCc1ccc(O)c(O)c1O (stereo unspecified)
inactive: [5] | [6] | [9] | [7] | [8]

C[C@H]1c2cccc(O)c2C(O)=C2C(=O)[C@]3(O)C(O)=C(C(N)=O)C(=O)[C@@H](N(C)C)[C@@H]3[C@@H](O)[C@@H]21
inactive: [5] | [6] | [9] | [7] | [10] | [8]

Clc1ccc2nsnc2c1NC1=NCCN1
inactive: [5] | [6] | [9] | [7] | [10] | [8]

CC(C)(Oc1ccc(C2CC2(Cl)Cl)cc1)C(=O)O (stereo unspecified)
inactive: [5] | [6] | [9] | [7] | [10] | [8]

Cc1cnc(C(=O)NCCc2ccc(S(=O)(=O)NC(=O)NC3CCCCC3)cc2)cn1
inactive: [5] | [6] | [9] | [7] | [8]

COc1ccccc1OCC(O)CN1CCN(CC(=O)Nc2c(C)cccc2C)CC1 (stereo unspecified)
inactive: [5] | [6] | [9] | [7] | [8]

CC(C)(C)C(=O)Oc1ccc(S(=O)(=O)Nc2ccccc2C(=O)NCC(=O)O)cc1
inactive: [5] | [6] | [9] | [7] | [10] | [8]

Cn1ccc2cc3c(cc21)CCN3C(=O)Nc1cccnc1
inactive: [5] | [6] | [9] | [7] | [10] | [8]

OCCN(CCO)c1nc(N2CCCCC2)c2nc(N(CCO)CCO)nc(N3CCCCC3)c2n1
inactive: [5] | [6] | [9] | [7] | [8]

Cc1cc(C(C)(C)C)cc(C)c1CC1=NCCN1
inactive: [5] | [6] | [9] | [7] | [10] | [8]

CC12CC3CC(C)(C1)CC(N)(C3)C2
inactive: [5] | [6] | [9] | [7] | [10] | [8]

CN1CCN(CCCN2c3ccccc3Sc3ccc(Cl)cc32)CC1
inactive: [5] | [6] | [9] | [10] | [8]

O=C(c1ccc(F)cc1)C1CCN(CCn2c(=O)[nH]c3ccccc3c2=O)CC1
inactive: [5] | [6] | [9] | [10] | [8]

NC12CC3CC(CC(C3)C1)C2
inactive: [5] | [6] | [9] | [7] | [10] | [8]
